Among the data in the OligoGym collection are sensor-assay potency score (higher = more potent) values, retold here.
Also: reference of the scale not given here.

For one experiment, the target named is STK11. Put plainly: pooled miR-30 sensor sort-seq; sequence = guide strand. The settings on record: shRNA.
TTTTTGTGCCGTAACCTCCTCA came in with a sensor-assay potency score (higher = more potent) of 0.218.
On the same count and under the same terms, then TATAACACATCCACCAGCTGGA, with 0.528; and ATCAGCTGACAGAAGTACCCGT, with -0.0103; and TTTCTGCTTCTCTTCGTTGTAT, with 0.0401.
For TAACACATCCACCAGCTGGATG, the sensor-assay potency score (higher = more potent) was -1.1.
With TTCTTCTTGAGGATCTTGACGG, the sensor-assay potency score (higher = more potent) was -0.484.
As for TTCGTTGTATAACACATCCACC, the sensor-assay potency score (higher = more potent) was -1.02.
As to TCGCAACTTCTTCTTCTTGAGG, the sensor-assay potency score (higher = more potent) is -1.45.
The sequence TACATTTTCTGCTTCTCTTCGT showed a sensor-assay potency score (higher = more potent) of 0.646.
Sequence TCTTCTTGAGGATCTTGACGGC registered a sensor-assay potency score (higher = more potent) of -0.46.
TTCGCAACTTCTTCTTCTTGAG had a sensor-assay potency score (higher = more potent) of -0.46.
TCAGCTGACAGAAGTACCCGTG came in with a sensor-assay potency score (higher = more potent) of 0.17.

The next experiment deals with STK24. Described as above. The settings on record: shRNA.
In turn, TACATATGGACTGTCACACTGA showed a sensor-assay potency score (higher = more potent) of 0.632.
The same measure, in the same setting: then TATACAAATCTGTACACCCATC, with -1.31.
TTTCCTTCCAACGTCGGTGGGT had a sensor-assay potency score (higher = more potent) of 0.554.
The sequence TCTCGGATTGTGAAGATCCAGT displayed a sensor-assay potency score (higher = more potent) of -1.01.
On the same count and under the same terms, with TAATATAGTAGCGATCTGGGTT the figure was 0.44; with TGGACTGTCACACTGACTCAGC, -1.39; with TTCTAATAGATCTAGTGCGGAG, -0.878.
The sequence TTGTGCTTCAATAACTCCTTAG showed a sensor-assay potency score (higher = more potent) of -0.488.
Regarding TTTCATCTTATTTCTGTCCAAG, the sensor-assay potency score (higher = more potent) is -0.728.
TAATTGTAGATAAACACTGAGA registered a sensor-assay potency score (higher = more potent) of -0.826.
The sequence TTTCTCTTAATATAGTAGCGAT yielded a sensor-assay potency score (higher = more potent) of -0.861.
